The experiment can be described thus: activators of LNCaP cell differentiation, retest, confirmation, side scatter shift, flow cytometry (AID 1069).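 Note: LNCaP human prostate cancer cells in low-serum medium with charcoal-stripped FBS; percent of cells with raised granularity gated so DMSO controls show 10%.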 To be noted: 4 d, stronger effect = higher value. On the technique in general: Flow cytometry measures light scatter and fluorescence of single cells or particles in a stream.

The structures appear in SMILES notation. Activity calls are given as the source filed them.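 Rule for the calls: active = high combined rank on largest and smallest cell-count-weighted shift across three tests, rank score above 45, floors 50 and 25 (some results past the limit were not filed as active); inactive = the rest.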

On to `O=c1cc(-c2ccccc2)[nH]c2ccccc12`, for which the side scatter shift is, setting by setting: (at 100 µM) 22.2% (inactive); (side scatter shift, at 10 µM) 9.15%.
On to `CCN(CC)CCCNC(=O)c1cc(-c2ccc(Cl)c(Cl)c2)on1`, for which the side scatter shift is, setting by setting: (at 100 µM) 22.7% (inactive); (side scatter shift, at 10 µM) 36.7%.
The matching figures for `CCOC(=O)c1[nH]c(C)c(C(=O)NC2CCCCCC2)c1C`: 4.8% (inactive) and 8.6%.
Consider `O=C(NCCCN1CCN(c2ccc(F)cc2)CC1)c1cccc(N2CCCC2=O)c1`, for which the side scatter shift was 51.9% (active) (at 100 µM) and 13.7% (side scatter shift, at 10 µM).
For `Cc1ccc2c(c1)-c1c(cnn1CC(=O)Nc1ccccc1N1CCN(C)CC1)CO2`, the side scatter shift is 9.6% (active) (at 100 µM) and 38% (side scatter shift, at 10 µM).
For `O=c1cc(N2CCc3ccccc3C2)[nH]c(=O)n1C1CCCCC1`, in that order: 16.8% (inactive) and 5.9%.
For `CC(C)CCNC(=O)C1CCN(c2nc3ccccc3o2)CC1`, in that order: 28.8% (inactive) and 7.65%.
For the molecule `COc1ccc(NC(=O)NCCCN2CCN(c3cc(C)ccc3C)CC2)cc1`, the side scatter shift is 0% (inactive) (at 100 µM) and 7.1% (side scatter shift, at 10 µM).
For the molecule `Cc1ccccc1-c1nc(CN2CCC(C(=O)O)CC2)c(C)o1`, the side scatter shift (at 100 µM) was 3.7% (inactive) and the side scatter shift (side scatter shift, at 10 µM) was determined as 1.25%.
As to `O=C(NCCCN1CCN(c2cccc(Cl)c2)CC1)c1ccc(N2CCCC2=O)cc1`, the side scatter shift runs as follows: (at 100 µM) 7.7% (inactive); (side scatter shift, at 10 µM) 10.1%.
Consider `COc1ccc(CCNC(=O)C2CCCN(Cc3nc(-c4ccccc4C)oc3C)C2)cc1OC` (stereo not drawn), for which the side scatter shift (at 100 µM) was 25% (inactive) and the side scatter shift (side scatter shift, at 10 µM) was found to be 5.4%.
For `CCN(CCCNS(=O)(=O)c1ccc2c(c1)oc(=O)n2C)c1cccc(C)c1`, in that order: 22.2% (inactive) and 4.85%.
The matching figures for `CCN1CCCC1CNC(=O)c1cc2c(-c3cccc(OC)c3)nn(C)c2s1` (stereo not drawn): 40% (inactive) and 12.8%.
The matching figures for `Cc1cccc(-c2nc(CN3CCCC(C(=O)NC4CCC(C)CC4)C3)c(C)o2)c1` (stereo not drawn): 40% (inactive) and 5.9%.
As to `CCOC(=O)CSc1nnc(CNC(=O)c2ccccc2OC)n1-c1ccc(OC)cc1`, the side scatter shift was 11.3% (inactive) (at 100 µM) and 4.3% (side scatter shift, at 10 µM).
With `Cc1oc(-c2cccc(Cl)c2)nc1CN1CCCC(C(=O)NC(C)c2ccc3c(c2)OCCO3)C1` (stereo not drawn), the side scatter shift runs as follows: (at 100 µM) 0% (inactive); (side scatter shift, at 10 µM) 1.65%.
For `CCN1CCN(c2ncc(C(=O)Nc3cc(Cl)c(OC)cc3OC)c3ccccc23)CC1`, in that order: 53.7% (inactive) and 19.2%.
As for `CCOc1ccc(OCC)c(NC(=O)C2CCCN(S(=O)(=O)c3c(C)noc3C)C2)c1` (stereo not drawn), the side scatter shift is 19.8% (inactive) (at 100 µM) and 2.05% (side scatter shift, at 10 µM).
The matching figures for `CCc1ccc(-c2nc(CN3CCCC(C(=O)NCCc4ccc(OC)c(OC)c4)C3)c(C)o2)cc1` (stereo not drawn): 25% (inactive) and 17.3%.
For the molecule `COc1ccc(N2CCN(CCCNC(=O)C3(S(=O)(=O)c4ccc(Cl)cc4)CC3)CC2)cc1`, the side scatter shift runs as follows: (at 100 µM) 26.9% (inactive); (side scatter shift, at 10 µM) 2.45%.
For `Cc1ccccc1-c1nc(CN2CCC(C(=O)NCCC3=CCCCC3)CC2)c(C)o1`, in that order: 9.1% (inactive) and 24.8%.
For the molecule `CCN1CCCC1CNC(=O)c1cc2c(-c3ccc(Cl)cc3)nn(C)c2s1` (stereo not drawn), the side scatter shift (at 100 µM) is 35.7% (active) and the side scatter shift (side scatter shift, at 10 µM) is 56.7%.
For `Cn1c(C(=O)NCCCN2CCN(c3ccccc3F)CC2)cc2c(=O)n(C)c3ccccc3c21`, in that order: 20% (inactive) and 7.65%.
`COc1ccccc1N1CCN(C(=O)CCn2c(=O)[nH]c3ccsc3c2=O)CC1`: the side scatter shift was 19.4% (inactive) (at 100 µM) and 1.7% (side scatter shift, at 10 µM).
Regarding `Cc1ccccc1CN1CCN(CC(=O)NCCCN2CCN(c3ccc(F)cc3)CC2)C1=O`, the side scatter shift (at 100 µM) was 3.3% (inactive) and the side scatter shift (side scatter shift, at 10 µM) was found to be 5.15%.
Turning to `CCc1ccc(NC(=O)NCCN2CCc3ccccc3C2)cc1`, the side scatter shift is 0% (inactive) (at 100 µM) and 8.75% (side scatter shift, at 10 µM).
For `CCCOc1ccccc1C1CC(=O)Nc2cc3c(cc21)OCO3` (stereo not drawn), in that order: 16.7% (inactive) and 22.1%.
For `N=c1n(CCO)c2ccccc2n1CCOc1ccc(Cl)cc1Cl`, in that order: 22.2% (inactive) and 8.75%.
For `CCN(CCNC(=O)C1CCN(Cc2nc(-c3cccc(Cl)c3)oc2C)CC1)c1ccccc1`, in that order: 66.7% (inactive) and 31.2%.
For the molecule `CN(C)CCCN1c2ccccc2CCc2ccc(Cl)cc21`, the side scatter shift by setting is: (at 100 µM) 20.9% (active); (side scatter shift, at 10 µM) 48.4%.
The matching figures for `CCn1c(=O)cc(OCC(=O)NCCCN2CCN(c3cccc(Cl)c3)CC2)c2ccccc21`: 40% (inactive) and 18.3%.
The matching figures for `CCOC(=O)N1CCC(NC(=O)c2cc3c(-c4ccc(Cl)cc4)nn(C)c3s2)CC1`: 22.5% (inactive) and 6.9%.
Take `Cc1noc(/C=C/c2ccco2)c1S(=O)(=O)N1CCC(C(=O)N2CCc3ccccc3C2)CC1`: the side scatter shift reads like this: (at 100 µM) 54.6% (active); (side scatter shift, at 10 µM) 7.3%.
Take `CCc1nn(C(C)C(=O)N2CCc3ccccc3C2)c(=O)c2cc3occc3n12` (stereo not drawn): the side scatter shift runs as follows: (at 100 µM) 5.5% (inactive); (side scatter shift, at 10 µM) 2.8%.
As to `CCSc1nnc(Cn2c(=O)sc3ccccc32)n1-c1ccccc1C`, the side scatter shift (at 100 µM) is 20.5% (inactive) and the side scatter shift (side scatter shift, at 10 µM) was found to be 9.7%.
The matching figures for `Cc1cc(=O)c2ccccc2[nH]1`: 11.2% (inactive) and 2.3%.
For the molecule `Cn1c(=O)cc(SCC(=O)NCCCN2CCN(c3ccccc3F)CC2)c2ccccc21`, the side scatter shift by setting is: (at 100 µM) 70.5% (active); (side scatter shift, at 10 µM) 12.8%.
The matching figures for `CCOC(=O)C1=C(O)CCn2c1nc1ccccc12`: 18% (inactive) and 3.3%.
In the case of `COc1ccc(CN2C(=O)C(O)(CC(=O)c3c(C)n[nH]c3C)c3ccccc32)cc1OC` (stereo not drawn), the side scatter shift is 9.9% (inactive) (at 100 µM) and 6.45% (side scatter shift, at 10 µM).

Values taken from PubChem BioAssay AID1069 (NMMLSC, 2008).
